# Several values for one entry are separate records, joined by “and”; a condition that tells them apart may be missing. Equal entries are not always repeated. Results filed as inconclusive are left out. Activity calls are given as the source filed them.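 The calls were made as follows, unless noted: active = compounds whose cell count with miR-34 switched on is under 0.7 times the count with it off; inactive = the rest.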
# Experiments:
# [1] = EMT-state selective cytotoxicity in co-culture – imaging, PC-3E GFP, TEM4-18 mCherry, primary screen (AID 1345086;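 active = compounds killing one labelled cell type while sparing the other, by normalised counts and ratio limits, not self-fluorescent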;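 as to all read-outs here: cells exposed to compound for 72 h before imaging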;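 as to red/green cell ratio (normalised): normalised mesenchymal count divided by normalised epithelial count so high means epithelial killing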); details: PC-3E GFP / TEM4-18 mCherry co-culture, imaging cell counts, at 1 µM; for red/green cell ratio (normalised): actives lie on both sides, counts scaled to control wells, 1 = unselective
# [2] = viability loss with induced miR-34 in A549 – imaging, A549 dox-inducible miR-34, nuclei and caspase counts, primary screen (AID 1347080); details: A549 miR-34 inducible, Hoechst nuclei count, 48 h
# [3] = MELAS cybrid and Rieske KO viability enhancers – cell-based, MELAS cybrids, Rieske KO mouse fibroblasts, CellTiter-Glo, primary screen (AID 1508586;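 active = mean z-score across replicates of 1.96 or higher in either the MELAS or the Rieske mutant cell line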;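 also: z relative to plate mean and SD of compound and empty wells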); details: low glucose
# [4] = chitosan synthesis blockers in C. neoformans – flow cytometry, Cibacron Brilliant Red staining (AID 1347148; call rule not given here;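 also: compound exposure lasted three days at 37 degrees C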); details: Cryptococcus neoformans chitosan, stronger effect = lower value; at 10 µM unless noted
# [5] = blockers of cellular phospholipid synthesis – cell-based, LOPAC library, screen 4, primary screen (AID 1347384; call rule not given here); details: animal cells, phospholipid biosynthesis inhibition screen; at 10 µM
# [6] = viability loss in pontine glioma line – cell-based, SU-DIPG-IV, MIPE4.0, CellTiter-Glo, qHTS, dose response (AID 1347063; cut-off not given, nearly all actives have AC50 up to about 30 µM;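 also: compound exposure lasted 48 hours before the viability readout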); details: CellTiter-Glo ATP luminescence
# [7] = viability loss in pontine glioma line – cell-based, SU-DIPG-XIII, MIPE5.0, CellTiter-Glo, qHTS, dose response (AID 1347064; cut-off not given, nearly all actives have AC50 up to about 23 µM;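 as to AC50: cells exposed to compound for 48 hours before the viability read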); details: CellTiter-Glo ATP luminescence
# [8] = viability loss in pontine glioma line – cell-based, SU-DIPG-XXV, MIPE5.0, CellTiter-Glo, qHTS, dose response (AID 1347065; cut-off not given, nearly all actives have AC50 up to about 26 µM;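 also: cells exposed to compound for 48 hours before ATP readout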); details: CellTiter-Glo ATP luminescence
# [9] = growth inhibition of DIPG cells – cell-based, MIPE5.0 library, qHTS (AID 1347068; cut-off not given, nearly all actives have IC50 up to about 30 µM); details: SU-DIPG-XXV viability
# [10] = measured here: epithelial PC-3E GFP cell survival
# [11] = measured here: mesenchymal TEM4-18 mCherry cell survival
# [12] = stronger effect = lower value, cell number ratio, induced over uninduced
# [13] = measured here: relative caspase fold change +Dox/-Dox
# [14] = measured here: total cells with miR-34 induction, stronger effect = lower value
# [15] = measured here: total cells without miR-34 induction
# [16] = MELAS cybrid survival, CellTiter-Glo 48 h, stronger effect = higher value
# [17] = Rieske KO mouse fibroblast survival, CellTiter-Glo 72 h
smiles,measurement,setting,value
Nc1nccs1,red/green cell ratio (normalised),[1],0.78 (inactive)
same,normalised cell number,[1]; [10],1.25
same,normalised cell number,[1]; [11],0.98
same,fold change,[2]; [12],0.923 (inactive)
same,fold change,[2]; [13],0.616
same,cell count,[2]; [14],7980
same,cell count,[2]; [15],8650
same,z-score,[3]; [16],-0.119 (inactive)
same,z-score,[3]; [17],-0.205
CC(C)N=C(N)/N=C(\N)Nc1ccc(Cl)cc1,red/green cell ratio (normalised),[1],1.08 (inactive)
same,normalised cell number,[1]; [10],1.11
same,normalised cell number,[1]; [11],1.2
same,fold change,[2]; [12],0.874 (inactive) and 0.829 (inactive)
same,fold change,[2]; [13],0.463 and 3.03
same,cell count,[2]; [14],7740 and 10800
same,cell count,[2]; [15],8860 and 13000
same,z-score,[3]; [16],-1.19 (inactive)
same,z-score,[3]; [17],0.61
CCN(CCCCOC(=O)c1ccc(OC)c(OC)c1)C(C)Cc1ccc(OC)cc1 (centres undefined),red/green cell ratio (normalised),[1],1.1 (inactive)
same,normalised cell number,[1]; [10],0.88
same,normalised cell number,[1]; [11],0.97
same,fold change,[2]; [12],0.98 (inactive) and 0.929 (inactive)
same,fold change,[2]; [13],1.13 and 3.04
same,cell count,[2]; [14],7620 and 11300
same,cell count,[2]; [15],7780 and 12200
same,z-score,[3]; [16],1.33 (inactive)
same,z-score,[3]; [17],0.343
Cc1[nH]c(C)c(Cl)c(=O)c1Cl,red/green cell ratio (normalised),[1],0.99 (inactive)
same,normalised cell number,[1]; [10],1
same,normalised cell number,[1]; [11],0.99
same,fold change,[2]; [12],0.869 (inactive) and 0.865 (inactive)
same,fold change,[2]; [13],4.77 and 1.49
same,cell count,[2]; [14],11500 and 9370
same,cell count,[2]; [15],13300 and 10800
same,z-score,[3]; [16],-1.24 (inactive)
same,z-score,[3]; [17],-1.35
CC(C(=O)O)c1ccc2c(c1)[nH]c1ccc(Cl)cc12 (centres undefined),red/green cell ratio (normalised),[1],1.13 (inactive)
same,normalised cell number,[1]; [10],1.37
same,normalised cell number,[1]; [11],1.54
same,fold change,[2]; [12],0.887 (inactive) and 0.921 (inactive)
same,fold change,[2]; [13],0.75 and 3.71
same,cell count,[2]; [14],8310 and 12000
same,cell count,[2]; [15],9370 and 13100
same,z-score,[3]; [16],-0.267 (inactive) and -0.0777 (inactive)
same,z-score,[3]; [17],-0.169 and 0.447
CC(C)(Oc1ccc(CCNC(=O)c2ccc(Cl)cc2)cc1)C(=O)O,red/green cell ratio (normalised),[1],1.21 (inactive)
same,normalised cell number,[1]; [10],1.03
same,normalised cell number,[1]; [11],1.25
same,fold fluorescence,[4],9.76 [at 138.2 µM] (inactive)
same,outcome,[5],inactive
same,z-score,[3]; [16],-0.161 (inactive) and 0.38 (inactive) and -0.46 (inactive)
same,z-score,[3]; [17],-0.148 and 0.0926 and -0.592
CCCCCCCCCCCCCCCCOP(=O)([O-])OCC[N+](C)(C)C,red/green cell ratio (normalised),[1],0.8 (inactive)
same,normalised cell number,[1]; [10],1.32
same,normalised cell number,[1]; [11],1.06
same,fold change,[2]; [12],1 (inactive) and 0.955 (inactive)
same,fold change,[2]; [13],0.961 and 1.28
same,cell count,[2]; [14],5900 and 10200
same,cell count,[2]; [15],5890 and 10700
same,z-score,[3]; [16],-0.744 (inactive)
same,z-score,[3]; [17],-0.431
Cc1ccnc(NS(=O)(=O)c2ccc(N)cc2)n1,red/green cell ratio (normalised),[1],1.35 (inactive)
same,normalised cell number,[1]; [10],0.98
same,normalised cell number,[1]; [11],1.33
same,fold change,[2]; [12],0.871 (inactive) and 0.913 (inactive)
same,fold change,[2]; [13],1.08 and 0.734 and 2.66
same,cell count,[2]; [14],8890 and 7940 and 11400
same,cell count,[2]; [15],10200 and 8690 and 12500
same,z-score,[3]; [16],-0.105 (inactive) and 0.577 (inactive)
same,z-score,[3]; [17],-0.152 and -0.312
Nc1ccc(S(=O)(=O)Nc2ccc(Cl)nn2)cc1,red/green cell ratio (normalised),[1],1.19 (inactive)
same,normalised cell number,[1]; [10],0.46
same,normalised cell number,[1]; [11],0.54
same,fold change,[2]; [12],0.789 (inactive) and 0.924 (inactive)
same,fold change,[2]; [13],1.6 and 3.43
same,cell count,[2]; [14],7930 and 11400
same,cell count,[2]; [15],10000 and 12300
same,z-score,[3]; [16],0.0891 (inactive)
same,z-score,[3]; [17],0.0567
CCN(CC)CCOC(=O)C(Cc1cccc2ccccc12)CC1CCCO1 (centres undefined),red/green cell ratio (normalised),[1],1.07 (inactive)
same,normalised cell number,[1]; [10],0.99
same,normalised cell number,[1]; [11],1.06
same,fold change,[2]; [12],0.845 (inactive) and 0.836 (inactive)
same,fold change,[2]; [13],1.23 and 5.94
same,cell count,[2]; [14],9000 and 10700
same,cell count,[2]; [15],10700 and 12800
same,z-score,[3]; [16],0.101 (inactive)
same,z-score,[3]; [17],-0.0853
O=C1c2ccccc2C(=O)c2c1ccc(O)c2O,red/green cell ratio (normalised),[1],0.87 (inactive)
same,normalised cell number,[1]; [10],1.05
same,normalised cell number,[1]; [11],0.91
same,fold change,[2]; [12],0.918 (inactive)
same,fold change,[2]; [13],1.48
same,cell count,[2]; [14],8090
same,cell count,[2]; [15],8800
same,z-score,[3]; [16],-0.0543 (inactive)
same,z-score,[3]; [17],-0.449
COc1cc(/C=C/C(=O)CC(=O)/C=C/c2ccc(O)c(OC)c2)ccc1O,AC50,[6],30.3 µM (active)
same,AC50,[7],16.6 µM (active)
same,AC50,[8],20.9 µM (active)
same,fold change,[2]; [12],0.955 (inactive)
same,fold change,[2]; [13],1.47
same,cell count,[2]; [14],6170
same,cell count,[2]; [15],6460
same,fold fluorescence,[4],8.92 [at 135.7 µM] (inactive)
O=c1cc(CO)occ1O,fold change,[2]; [12],0.923 (inactive)
same,fold change,[2]; [13],0.344
same,cell count,[2]; [14],9020
same,cell count,[2]; [15],9780
same,z-score,[3]; [16],0.152 (inactive)
same,z-score,[3]; [17],-0.154
C[C@]12C[C@H](O)[C@H]3[C@@H](CCC4=CC(=O)CC[C@@]43C)[C@@H]1CC[C@@H]2C(=O)CO,fold change,[2]; [12],0.955 (inactive) and 0.755 (inactive) and 0.815 (inactive)
same,fold change,[2]; [13],2.18 and 1.95 and 1.31
same,cell count,[2]; [14],7560 and 6880 and 7400
same,cell count,[2]; [15],7920 and 9120 and 9080
same,outcome,[5],inactive
same,z-score,[3]; [16],0.478 (inactive) and -0.124 (inactive)
same,z-score,[3]; [17],-0.146 and 0.938
C#C[C@]1(O)CC[C@H]2[C@@H]3[C@H](C)CC4=C(CCC(=O)C4)[C@H]3CC[C@@]21C,outcome,[7],inactive
same,outcome,[8],inactive
same,outcome,[9],inactive
same,fold change,[2]; [12],0.908 (inactive) and 0.883 (inactive)
same,fold change,[2]; [13],0.948 and 1.2
same,cell count,[2]; [14],5910 and 8230
same,cell count,[2]; [15],6510 and 9320
same,z-score,[3]; [16],0.727 (inactive) and 0.175 (inactive)
same,z-score,[3]; [17],0.291 and -0.0373
CC[C@]12CCCN3CCc4c(n(c5ccccc45)[C@@](O)(C(=O)OC)C1)[C@@H]32,fold change,[2]; [12],0.85 (inactive)
same,fold change,[2]; [13],1.33
same,cell count,[2]; [14],8280
same,cell count,[2]; [15],9750
same,z-score,[3]; [16],0.291 (inactive)
same,z-score,[3]; [17],-0.0307
CC1CC(OC(=O)C(O)c2ccccc2)CC(C)(C)N1C (centres undefined),fold change,[2]; [12],0.792 (inactive)
same,fold change,[2]; [13],1.56
same,cell count,[2]; [14],7700
same,cell count,[2]; [15],9720
same,z-score,[3]; [16],-0.0236 (inactive)
same,z-score,[3]; [17],-0.373
